Test results: PubChem BioAssay AID485270 (The Scripps Research Institute Molecular Screening Center, 2010)
In all, about 330,000 compounds went through this assay and about 5,800 (1.8%) were called active. No stated cut-off is given here; in the data, active means inhibition mostly above about 38% (no sharp cut-off); inactive means mostly below about 40%. Only a selection was taken, and actives are over-represented in it overall.

Target: Orexin/Hypocretin receptor type 1 (Homo sapiens) (UniProt O43613)
Sequence (O43613 whole entry, looked up): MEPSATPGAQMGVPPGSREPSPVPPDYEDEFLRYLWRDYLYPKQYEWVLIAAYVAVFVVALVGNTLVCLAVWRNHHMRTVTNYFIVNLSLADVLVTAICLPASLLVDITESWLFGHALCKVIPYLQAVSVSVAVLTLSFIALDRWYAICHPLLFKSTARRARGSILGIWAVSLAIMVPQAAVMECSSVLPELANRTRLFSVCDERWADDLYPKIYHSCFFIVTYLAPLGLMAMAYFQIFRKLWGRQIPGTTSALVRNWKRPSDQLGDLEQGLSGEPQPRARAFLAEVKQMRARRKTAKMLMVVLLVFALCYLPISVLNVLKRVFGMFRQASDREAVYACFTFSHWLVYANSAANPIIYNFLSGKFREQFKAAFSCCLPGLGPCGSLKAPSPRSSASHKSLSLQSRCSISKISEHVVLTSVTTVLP
Assay: blocks the human orexin 1 receptor (AID 485270);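 further: 0% = agonist challenge alone and 100% = reference antagonist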
Conditions: OX1R-expressing cells, FRET antagonist read-out; at 6.6 µM; hits give high values

inhibition, active:
Cc1cc(C)c(C#N)c(SCc2[nH]nc3c2C(c2ccccc2)C(C#N)=C(N)O3)n1 (stereo unspecified) 60.2%, CCSc1nsc(NC(=O)Nc2cccc(C(C)=O)c2)n1 84.2%, COc1ccc(C(=O)NC2CC(C)(C)Cc3c2cnn3-c2ccccc2C)o1 (stereo unspecified) 71.7%, COc1ccc(CN(C)C(=O)c2cc(-c3ccc(C)cc3C)nc3ccccc23)c(OC)c1OC 43.5%, COC(=O)c1sccc1NC(=O)CSc1ccccc1NS(=O)(=O)c1cc(Cl)ccc1Cl 60.7%, O=C(Nc1nnc(C2=COCCO2)o1)c1ccc([N+](=O)[O-])s1 88.5%, Cc1ccc(S(=O)(=O)N2[C@@H](c3cccc(Cl)c3)C(C(=O)O)=CC[C@H]2c2ccc(Cl)c(Cl)c2)cc1 81.4%, O=c1ccc2c(-c3ccccc3S(=O)(=O)O)c3ccc(O)c(O)c3oc-2c1O 55.9%, O=C(Oc1ccccc1C(=S)N1CCCCC1)c1cc([N+](=O)[O-])cc([N+](=O)[O-])c1 123%, CCC(=O)OCCNc1nc(-c2ccccc2)nc2ccccc12 48.8%, COc1ccc(NC(=O)Nc2cccc3cccnc23)cc1 40%

inhibition, inactive:
COc1cccc2cc(C(N)=O)/c(=N\NC(=O)c3ccccc3)oc12 5.27%, Cc1ccccc1-n1cc(CNC(=O)C2CCC(=O)N(C3CC3)C2)cn1 (stereo unspecified) 15.2%, COc1cccc(CC2(CO)CCCN(Cc3ccc(OC(F)F)cc3)C2)c1 (stereo unspecified) 13.4%, CCn1ccnc1CN(C)C(=O)c1cc(COc2ccc(Cl)cc2OC)on1 16.5%, COC(=O)COc1cccc2c(=O)n(CC(=O)NCCc3ccc(OC)c(OC)c3)ccc12 1.07%, COc1ccc(OC)c(NC(=O)COC(=O)Cc2ccsc2)c1 5.5%, N#Cc1ccc(C(=O)Nc2cccc3cccnc23)c(F)c1 11%, O=C1CCC/C=C\C[C@@H](CC(=O)N(CCO)Cc2ccccc2)C(=O)NCCO1 3.3%, O=C(COc1cccnc1[N+](=O)[O-])Nc1ccc(Cl)cc1F 9.99%, O=C(CN1C(=O)NC(Cc2c[nH]c3ccccc23)C1=O)Nc1ccccc1C(F)(F)F (stereo unspecified) 3.6%, COc1ccc(N(C)S(=O)(=O)c2cccc3nsnc23)cc1 33.6%, O=C(CN1C(=O)NC2(CCCC2)C1=O)Nc1cc(C(F)(F)F)ccc1N1CCOCC1 6.5%, CCN(CC(=O)Nc1c(F)cccc1F)C(=O)c1ccc(Sc2nncn2C)c([N+](=O)[O-])c1 37%, COCC(=O)N1CCc2ccc(NC(=O)c3ccccc3Cl)cc2C1 -9.22%, O=C(NCC#CCSc1nnc(-c2cccc3ccccc23)o1)c1cccs1 8.58%, CCN(CC(=O)NC(C)C)C(=O)c1cc(S(=O)(=O)N2CCCCC2)ccc1N1CCCCC1 4.56%, COc1ccccc1-c1nnc(-c2ccc(F)cc2)o1 4.73%, O=C(COC(=O)C1CCCO1)Nc1nc(-c2ccc(F)cc2)cs1 (stereo unspecified) 5.35%, O=C(COC(=O)c1ccncc1)Nc1ccc2c(c1)OCO2 9.22%, c1csc(-c2cn3c(n2)SCC3)c1 2.55%, CCc1noc(C)c1C(=O)Nc1nc2ccc(OC)cc2s1 25.1%, CN(C)C(=O)CCc1ccc2c3c([nH]c2c1)[C@]1(CCC2CCCC2)[C@@H](C(=O)N2CCOCC2)C[C@H](CC(=O)NCc2ccco2)C(=O)N1CC3 5.29%, Cc1ccc(S(=O)(=O)N2CCCCC2)cc1NC(=O)CCNC(=O)c1ccccc1 2.26%, Cc1cc(CO)nn1-c1ccc([N+](=O)[O-])cc1 46.5%, COc1ccc(C(=O)OCc2cc(=O)n3ccsc3n2)cc1F 3.7%, CC[C@]12c3[nH]c4ccc(Cl)cc4c3CCN1C(=O)[C@@H](CC(=O)NCCN1CCOCC1)C[C@@H]2C(=O)N1CCN(C(=O)C2CC2)CC1 3.88%, O=C(COC(=O)c1ccccc1O)NCc1ccco1 9.75%, O=C(CSc1ncn[nH]1)Nc1ccc(Br)cc1Br 5.47%, COc1cc(C2CC(=O)Oc3cc(OC)c(OC)c(OC)c32)cc(OC)c1OC (stereo unspecified) 5.32%, Cc1ccc(S(=O)(=O)N2CCN(c3ncnc4ccccc34)CC2)cc1 25.9%, C/C(=N\NC(=O)c1ccc2ccccc2c1)c1cccnc1 7.2%, Cc1ccc(S(=O)(=O)N2CCN(C(=O)Cn3c(=O)cnc4ccccc43)CC2)c(C)c1 16.2%, O=C(C1CCCN(S(=O)(=O)c2ccccc2)C1)N1CCN(c2ccc(F)cc2)CC1 (stereo unspecified) 13.8%, CCNC(=S)N1CCN(S(=O)(=O)c2ccc(Cl)s2)CC1 13.3%, Nn1c(SCC(=O)Nc2ccc3c(c2)CCC3)nnc1C1CC1 10.2%, O=C(OCC(=O)N1CCCCCC1)c1ccc(Cl)nc1 9.15%, COc1ccc2oc(=O)c(C(=O)N3CCCC3)cc2c1 0.49%, Cn1nnnc1SCC(=O)Nc1sccc1C(N)=O -1.46%, Cc1c(NC(=O)C(C)Oc2cccc(Cl)c2)c(=O)n(-c2ccccc2)n1C (stereo unspecified) 16%, O=C(Nc1cccc(S(=O)(=O)N2CCCCC2)c1)c1cncc(Br)c1 -0.59%, O=C1c2ccccc2[C@@H]2C[C@@H](O)[C@H](Nc3ccccc3Cl)CCN12 7.11%, CCOc1ccc(N(CC(=O)NCc2ccc(OC)cc2)S(=O)(=O)c2c(C)noc2C)cc1 0.77%, O=C(Nc1cccc(S(=O)(=O)NC2=NCCC2)c1)c1ccc(F)cc1F 3.06%, COCc1ccc(C(=O)NC2CC(C)(C)Cc3c2cnn3-c2ccc(C)cc2)o1 (stereo unspecified) 34.1%, COc1ccc(-c2sc3ccc(OC)cc3c2C#Cc2ccccn2)cc1 8.84%
